From PubChem BioAssay (NCI) come the findings set out here.

Among the test systems are SR leukemia; RPMI-8226 leukemia; OVCAR-8 ovarian; OVCAR-5 ovarian; OVCAR-4 ovarian; SK-OV-3 ovarian; IGROV1 ovarian; OVCAR-3 ovarian; HS 578T breast; NCI/ADR-RES ovarian; T-47D breast; BT-549 breast; MDA-MB-435 melanoma; SW-620 colon; MCF7 breast; HCT-116 colon; HCC-2998 colon; KM12 colon; MDA-MB-468 breast.
Common to all, as to assay: NCI-60 one-dose screen, 48 h (100 = growth as untreated, 0 = no growth, -100 = all killed)
Conditions in all cases: 10 µM unless noted

The panel holds about 83,000 compounds, 20% with a hit somewhere; the sample as a whole holds those more often.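 Values shown are percent growth following 48 h exposure of cells in 96-well plates to a single concentration of compound; below 10 was considered active.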 Values without a mark were called inactive. Activity calls are given as the source filed them.

As for `C#CCOc1ccc(/C=N/Nc2nc(-c3cc4cc(OC)ccc4oc3=O)cs2)cc1OC`, the growth was 34.7% in the assay with SR leukemia; 50.9% with RPMI-8226 leukemia; 50.8% in the assay on OVCAR-8 ovarian; 47% in the assay with OVCAR-5 ovarian; 40.7% in the assay with OVCAR-4 ovarian; 71% in the assay with SK-OV-3 ovarian. In addition, the growth in the assay on IGROV1 ovarian was 81%; with OVCAR-3 ovarian, 63.5%; in the assay with HS 578T breast, 68.1%; in the assay with NCI/ADR-RES ovarian it was 50.5%; in the assay with T-47D breast, 51.8%; in the assay on BT-549 breast, 54.1%. The growth in the assay on MDA-MB-435 melanoma was 63.9%; in the assay on SW-620 colon it was 39.7%; in the assay on MCF7 breast, 57.3%; in the assay with HCT-116 colon, 46.4%; in the assay with HCC-2998 colon it was 84.4%; in the assay with KM12 colon, 50.3%. Also, the growth with MDA-MB-468 breast is 42.9%.

With `S=C(Nc1ccc(OCc2nc3ccccc3[nH]2)cc1)NC1CCCCC1`, the growth in the assay with SR leukemia is 105%; with RPMI-8226 leukemia it was 101%; with OVCAR-8 ovarian, 95.1%; with OVCAR-5 ovarian, 117%; in the assay on OVCAR-4 ovarian it was 102%; in the assay with SK-OV-3 ovarian it was 108%. Also, the growth with IGROV1 ovarian is 107%; in the assay on OVCAR-3 ovarian it was 123%; with HS 578T breast it was 102%; in the assay on NCI/ADR-RES ovarian it was 106%; with T-47D breast, 88.5%; in the assay on BT-549 breast, 109%. The growth with MDA-MB-435 melanoma is 105%; in the assay on SW-620 colon, 120%; in the assay on MCF7 breast, 75.3%; with HCT-116 colon, 102%; with HCC-2998 colon, 111%; with KM12 colon, 82.1%. In addition, the growth in the assay on MDA-MB-468 breast was 107%.

In the case of `Clc1ccc(-c2ccc(OCCCN3CCN(c4ccncc4)CC3)cc2)cc1`, the growth in the assay with SR leukemia was -21.2% (active); with RPMI-8226 leukemia, -9.75% (active); with OVCAR-8 ovarian it was 86.3%; in the assay on OVCAR-5 ovarian, 96.5%; with OVCAR-4 ovarian, 64.7%; with SK-OV-3 ovarian, 58%. In addition, the growth with IGROV1 ovarian was 93.7%; in the assay on OVCAR-3 ovarian it was 67.4%; in the assay on HS 578T breast, 82.5%; in the assay on NCI/ADR-RES ovarian, 49.7%; with T-47D breast, 15.6%; with BT-549 breast it was 75.4%. Besides, the growth with MDA-MB-435 melanoma is 33.5%; in the assay with SW-620 colon it was -8.83% (active); in the assay on MCF7 breast, -1.15% (active); in the assay on HCT-116 colon, -28.8% (active); in the assay with HCC-2998 colon it was 21.2%; with KM12 colon, 61.4%. Moreover, the growth in the assay with MDA-MB-468 breast was -9.68% (active).

As for `COc1ccc(C2CC(c3ccc(S(=O)(=O)NCCNc4nc(Nc5ccc(F)cc5)nc(N(C)C)n4)cc3)=Nc3c(N)nc(N)nc3N2)cc1` (stereo not given), the growth with SR leukemia was 8.79% (active); in the assay on RPMI-8226 leukemia it was 24%; in the assay on OVCAR-8 ovarian, 79.5%; in the assay with OVCAR-5 ovarian it was 98.8%; with OVCAR-4 ovarian it was 83.7%; in the assay with SK-OV-3 ovarian it was 108%. For the same molecule, the growth in the assay with IGROV1 ovarian was 95.7%; with OVCAR-3 ovarian it was 95.4%; in the assay with HS 578T breast, 70.6%; in the assay on NCI/ADR-RES ovarian it was 99.9%; with T-47D breast, 66.2%; with BT-549 breast, 57.1%. In addition, the growth in the assay with MDA-MB-435 melanoma was 83.3%; in the assay on SW-620 colon, 96%; in the assay on MCF7 breast, 47.6%; in the assay on HCT-116 colon, 51.2%; with HCC-2998 colon, 90.6%; with KM12 colon it was 82.5%. Also, in the assay on MDA-MB-468 breast, the growth was 8.63% (active).

For `OCC1(CCCc2ccccc2)CCCN(c2nccc3ccccc23)C1` (stereo not given), the growth was 12.1% in the assay on SR leukemia; 5.11% (active) in the assay with RPMI-8226 leukemia; 23.1% with OVCAR-8 ovarian; 62.4% with OVCAR-5 ovarian; 32.8% in the assay with OVCAR-4 ovarian; 57.7% in the assay on SK-OV-3 ovarian. Besides, the growth with IGROV1 ovarian was 62.2%; with OVCAR-3 ovarian it was 45.6%; with HS 578T breast, 42%; in the assay with NCI/ADR-RES ovarian it was 11.8%; in the assay on T-47D breast, 28.3%; with BT-549 breast it was -3.12% (active). Moreover, the growth with MDA-MB-435 melanoma was 41.2%; in the assay with SW-620 colon it was 39.2%; with MCF7 breast it was 12.3%; with HCT-116 colon it was 14.8%; with HCC-2998 colon it was 60.3%; with KM12 colon it was 29.1%. In addition, the growth in the assay on MDA-MB-468 breast is -15.8% (active).

On to `COc1ccc(-c2ccnc(SCc3cc4ccccc4[nH]c3=O)n2)cc1`, for which the growth with SR leukemia was 14.9%; in the assay on RPMI-8226 leukemia, 65.5%; with OVCAR-8 ovarian it was 56.3%; in the assay with OVCAR-5 ovarian, 82.1%; in the assay with OVCAR-4 ovarian, 41.5%; with SK-OV-3 ovarian, 82.4%. Also, the growth was 75% in the assay with IGROV1 ovarian; 81.6% in the assay with OVCAR-3 ovarian; 48.2% in the assay with HS 578T breast; 26.9% in the assay with NCI/ADR-RES ovarian; 70.2% in the assay with T-47D breast; 29.7% in the assay on BT-549 breast. Also, the growth in the assay with MDA-MB-435 melanoma is 1.7% (active); in the assay with SW-620 colon, 35.1%; with HCT-116 colon, 31%; in the assay on HCC-2998 colon it was 59.6%; in the assay on KM12 colon it was 57.3%; in the assay with MDA-MB-468 breast, 6.26% (active).

With `Nc1nnc(-c2c[nH]c3ccc(Br)cc23)c(-c2c[nH]c3ncc(Br)cc23)n1`, the growth with SR leukemia was 23.6%; in the assay with RPMI-8226 leukemia, 19.6%; in the assay with OVCAR-8 ovarian, 34.3%; in the assay on OVCAR-5 ovarian it was 59%; in the assay with OVCAR-4 ovarian, 33.6%; with SK-OV-3 ovarian, 37.6%. In addition, the growth in the assay with IGROV1 ovarian is 22%; with OVCAR-3 ovarian, 62.4%; in the assay with HS 578T breast, 48.8%; in the assay on NCI/ADR-RES ovarian, 78.6%; in the assay on T-47D breast, 16.7%; in the assay on BT-549 breast, 35.4%. Besides, the growth in the assay on MDA-MB-435 melanoma was 30.3%; in the assay with SW-620 colon, 50.2%; in the assay on MCF7 breast, 12.3%; in the assay on HCT-116 colon, 17.1%; in the assay on HCC-2998 colon, 48.5%; in the assay on KM12 colon, 32.6%. In the assay on MDA-MB-468 breast, the growth is 26.1%.

For the molecule `C=C1CC[C@@H]2[C@]3(C)COC(c4cn[nH]c4-c4cccc(Cl)c4)O[C@@H]3CC[C@@]2(C)[C@@H]1C/C=C1/C(=O)OCC1O` (stereo not given in full), the growth in the assay on SR leukemia was 14.7%; with RPMI-8226 leukemia, -11.7% (active); with OVCAR-8 ovarian, -23.3% (active); with OVCAR-5 ovarian, -62% (active); in the assay on OVCAR-4 ovarian, 35.2%; in the assay with SK-OV-3 ovarian it was 49.6%. Moreover, the growth in the assay on IGROV1 ovarian is -44.1% (active); in the assay on OVCAR-3 ovarian, -62% (active); with HS 578T breast it was 26.8%; with NCI/ADR-RES ovarian, -56.4% (active); in the assay on T-47D breast it was -2.68% (active); in the assay on BT-549 breast it was -92.4% (active). The growth is -32.5% (active) in the assay with MDA-MB-435 melanoma; -57.6% (active) in the assay with SW-620 colon; -91.6% (active) in the assay with HCT-116 colon; -91.2% (active) in the assay with HCC-2998 colon; -25.2% (active) in the assay on KM12 colon; -84.3% (active) in the assay with MDA-MB-468 breast.
